Experimental data from PubChem BioAssay AID493131 (Broad Institute, 2011).
In all, about 340,000 compounds went through this assay and about 3,300 (0.97%) were called active. The sample holds actives, similar compounds and a random draw of the others, so the mix is not that of the screen.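 How the source made its calls: active means mean activation above about 17%, with every replicate also reaching it (limit read from the data, passing the limit was not always enough); inconclusive means only one of the two conditions met; inactive means the rest.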

Biological target: Protein FosB (Mus musculus) (UniProt P13346)
Experiment: activators of delta FosB homodimer, primary screen, biochemical, fluorescence polarization, TAMRA-CDK5 oligo, single point (AID 493131);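 further: fluorescence polarization rise as delta FosB binds a TAMRA Cdk5 AP-1 oligo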
Settings: purified delta FosB, at 25 µM, stronger effect = higher value, percent of positive-control signal above neutral wells

Protein FosB (Mus musculus), sequence (P13346 whole entry, looked up): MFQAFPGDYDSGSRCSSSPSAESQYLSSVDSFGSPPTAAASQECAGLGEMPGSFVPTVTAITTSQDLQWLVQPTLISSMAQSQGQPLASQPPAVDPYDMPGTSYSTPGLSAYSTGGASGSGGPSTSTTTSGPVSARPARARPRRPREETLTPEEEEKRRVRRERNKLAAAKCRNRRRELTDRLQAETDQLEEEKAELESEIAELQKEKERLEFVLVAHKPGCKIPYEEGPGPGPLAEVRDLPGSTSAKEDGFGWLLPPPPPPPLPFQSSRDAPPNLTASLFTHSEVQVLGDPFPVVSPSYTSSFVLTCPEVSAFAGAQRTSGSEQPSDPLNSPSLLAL

activation, inactive:
COc1ccc(N(CC(=O)N/N=C/c2cccc3c2OCCO3)S(=O)(=O)c2ccc(NC(C)=O)cc2)cc1 -0.26%
COc1cccc(CNC(=O)c2cccnc2Sc2ccc(Cl)cc2)c1 -12%
O=C(COC(=O)CNS(=O)(=O)c1ccc(F)c(F)c1F)NC1CCCC1 0.263%
Cc1nn(CC(=O)N2CCCCC2)c(=O)c2nn(-c3ccccc3)c(C)c12 -5.62%
O=C(CCN1CCc2ccccc2C(O)(c2ccccc2)C1)c1ccc2c(c1)OCCO2 (stereo not drawn) 1.68%
Cc1ccc(NC(=O)NNC(=O)c2sccc2-n2cccc2)cc1 -2.71%
COc1ccc(S(=O)(=O)N2CCCC2CNC(=O)C(=O)NC2CC2)cc1 (stereo not drawn) -3.99%
O=C(Nc1ccc(S(=O)(=O)N2CCOCC2)cc1)C1CCN(S(=O)(=O)c2ccc(Cl)cc2)CC1 -7.05%
COc1cc2ccccc2cc1C(=O)Nc1ccccc1C -12.4%
COc1cccc(CN(C)CC(=O)Nc2sc3c(c2C#N)CCC3)c1 -3.77%
COc1ccc(C)cc1NC(=O)CSc1ccc(Cl)cc1 -7.74%
C#CCOCCOCCOCCNc1nc(N2CCN(C(=O)[C@H](CCCCN)n3cc([C@@H](N)C(C)CC)nn3)CC2)nc(N2CCN(C(=O)[C@H](Cc3ccc(O)cc3)n3cc([C@@H](N)C(C)CC)nn3)CC2)n1 (stereo partly drawn) 15.3%
CC(=O)NC(Cc1ccc(F)c(F)c1)C(=O)NC1CCN(c2nnnn2-c2ccccc2)CC1 (stereo not drawn) -5.56%
COC(=O)c1ccc(S(=O)(=O)N2CCc3ccccc3C2)cc1 -1.34%
COC(=O)c1ccc2ccccc2c1OC1OC(CO)C(O)C(O)C1NC(C)=O (stereo not drawn) -0.206%
NC(=O)c1nnsc1-c1ccc(-c2snnc2C(N)=O)cc1 12.3%
CCCc1nc2c([nH]1)C(c1cccnc1)C(C#N)=C(N)O2 (stereo not drawn) -0.0522%
C=CCNC(=O)c1cc(-c2ccccc2O)on1 -2.37%
Cc1csc(CN(C)C(=O)CC2C(=O)NCCN2CC(C)(C)C)n1 (stereo not drawn) -10.6%
C/C(=N\N)c1c(-c2ccccc2)c2cc(Br)ccc2[nH]c1=O -5.15%
COC(=O)c1ccc(CNC(=O)c2ccc3oc(C(C)C)nc3c2)cc1 -7.42%
Cc1cccc(C)c1NC(=S)N(Cc1cccnc1)Cc1ccccc1Cl 2.24%
CN(C)CCN(C(=O)C1=COCCO1)c1nc2ccc(Cl)cc2s1 -10.2%
COc1cc(NS(=O)(=O)c2ccc(NC(=O)c3ccc([N+](=O)[O-])cc3)cc2)ncn1 -0.999%
COc1ccccc1-n1c(=S)[nH]c2c(sc(=S)n2-c2ccc(C)cc2C)c1=O -9.95%
CC1(C)CC(=O)CC2(C1)NCC(c1ccccc1Cl)c1c2[nH]c2ccccc12 (stereo not drawn) -13.7%
COC(=O)c1ccc2c(c1)S(=O)(=O)NC(=NCCCN1CCOCC1)S2 0.881%
C#CCOCCOCCOCCNc1nc(N2CCN(C(=O)[C@H](CCCCN)n3cc(CCC(=O)O)nn3)CC2)nc(N2CCN(C(=O)[C@H](CCCCN)n3cc(CC(C)O)nn3)CC2)n1 (stereo partly drawn) 2.6%
Cn1ncc2c(NNC(=O)Cc3cccc4ccccc34)ncnc21 2.75%
CC(=O)N1CCN(CC(c2ccccc2)c2ccccc2)CC1 1.45%

activation, active:
CC[C@@H](C)[C@@H]1CN([C@@H](C)CN2CCC[C@H]2CN2C(N)=NC[C@H]2C(C)C)C(=N)N1CCc1ccc(Cl)c(Cl)c1 23.1%
Cc1ccccc1NC(=O)c1ccc(COc2ccc3c(C)cc(=O)oc3c2)cc1 22.2%
COc1ccc(C(=O)n2nc(-c3ccc(Cl)cc3)nc2N)cc1OC 30.9%
O=C(Cn1nnc(-c2ccccc2)n1)NCc1ccc2c(c1)OCO2 22.6%
COc1cccc(CNC(=O)c2nnn(CC(=O)Nc3cc(C)ccc3C)c2N)c1 52.8%
COc1ccc(/C=C/C(=O)Nc2ccc(C34CC5CC(CC(O)(C5)C3)C4)cc2)cc1OC 51.4%
CCN1/C(=C\c2ccc3ccccc3[n+]2CC)Sc2cc(C)ccc21 54.5%
CC(=O)Nc1ccc(Nc2c3ccccc3nc3ccccc23)cc1 107%
